Holding throughout (assay): DAPPL (digital affinity profiling via proximity ligation, sequencing); 10 mM Tris-HCl pH 7.5, 50 mM NaCl, 1 mM DTT, 4% glycerol, room temperature, 30 min; GST-TFs on glutathione beads, 16-mer random dsDNA library, 0.1% formaldehyde crosslink after washing; high values mean tight binding
Holding throughout (details): protein: recombinant; tags: N-terminal GST; dsDNA, one strand shown

The target in one experiment is T1, FLI1 (Homo sapiens, UniProt Q01543 1-452).
T1 sequence: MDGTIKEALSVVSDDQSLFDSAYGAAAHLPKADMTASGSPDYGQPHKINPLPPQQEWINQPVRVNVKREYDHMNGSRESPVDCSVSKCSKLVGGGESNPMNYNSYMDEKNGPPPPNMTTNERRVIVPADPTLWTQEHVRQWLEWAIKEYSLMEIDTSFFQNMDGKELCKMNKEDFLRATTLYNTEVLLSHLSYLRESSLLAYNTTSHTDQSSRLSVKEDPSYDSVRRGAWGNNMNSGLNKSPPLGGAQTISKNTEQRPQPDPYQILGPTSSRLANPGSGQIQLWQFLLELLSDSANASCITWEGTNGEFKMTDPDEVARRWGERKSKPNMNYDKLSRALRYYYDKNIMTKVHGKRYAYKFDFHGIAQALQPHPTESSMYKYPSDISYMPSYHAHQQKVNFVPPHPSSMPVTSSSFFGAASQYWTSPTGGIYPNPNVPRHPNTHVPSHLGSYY
In outline:
(§1)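 A tag-only sample was pooled with DNA-barcoded human transcription factors that had been expressed in yeast as GST fusions and captured on glutathione beads. The pools were incubated for 30 min at room temperature with 200 nmole of a random double-stranded 16-mer DNA library in Tris/NaCl/DTT/glycerol buffer, then washed, crosslinked with 0.1% formaldehyde, proximity-ligated (BsaI/T4 ligase, 1 h, 37 °C), PCR-amplified and sequenced on an Illumina NextSeq500. Binding signal is each hexamer's read frequency for a factor divided by its frequency for the tag-only sample.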

A further experiment addresses T2, ELK1 (Homo sapiens, UniProt P19419 1-428).
T2 sequence: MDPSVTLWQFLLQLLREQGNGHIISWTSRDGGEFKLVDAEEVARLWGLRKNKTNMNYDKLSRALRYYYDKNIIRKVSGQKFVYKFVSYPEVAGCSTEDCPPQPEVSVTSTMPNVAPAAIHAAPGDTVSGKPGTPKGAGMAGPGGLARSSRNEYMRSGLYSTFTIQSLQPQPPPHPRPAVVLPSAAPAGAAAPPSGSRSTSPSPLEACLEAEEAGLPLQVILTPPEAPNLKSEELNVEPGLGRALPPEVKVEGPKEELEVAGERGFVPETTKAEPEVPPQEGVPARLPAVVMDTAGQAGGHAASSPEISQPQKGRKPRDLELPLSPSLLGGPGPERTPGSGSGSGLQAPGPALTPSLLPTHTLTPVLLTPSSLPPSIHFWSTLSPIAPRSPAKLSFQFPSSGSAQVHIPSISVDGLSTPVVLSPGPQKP
In outline:
as §1

For another experiment, the target named is T3, GABPA (Homo sapiens, UniProt Q06546 1-454).
T3 sequence: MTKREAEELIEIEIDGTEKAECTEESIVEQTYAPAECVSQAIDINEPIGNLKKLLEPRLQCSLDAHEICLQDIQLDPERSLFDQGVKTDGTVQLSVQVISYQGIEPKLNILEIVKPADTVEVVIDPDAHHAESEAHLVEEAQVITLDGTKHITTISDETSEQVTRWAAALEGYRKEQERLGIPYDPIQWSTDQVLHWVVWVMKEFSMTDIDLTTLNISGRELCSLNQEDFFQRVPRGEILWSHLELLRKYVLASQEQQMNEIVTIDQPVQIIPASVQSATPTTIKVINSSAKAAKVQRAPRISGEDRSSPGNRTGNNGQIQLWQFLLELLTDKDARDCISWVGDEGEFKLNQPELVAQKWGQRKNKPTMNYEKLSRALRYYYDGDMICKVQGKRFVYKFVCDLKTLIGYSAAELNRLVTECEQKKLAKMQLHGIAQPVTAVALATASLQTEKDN
An outline of the steps: as §1

A further experiment deals with T4, ERG (Homo sapiens, UniProt P11308 1-479).
T4 sequence: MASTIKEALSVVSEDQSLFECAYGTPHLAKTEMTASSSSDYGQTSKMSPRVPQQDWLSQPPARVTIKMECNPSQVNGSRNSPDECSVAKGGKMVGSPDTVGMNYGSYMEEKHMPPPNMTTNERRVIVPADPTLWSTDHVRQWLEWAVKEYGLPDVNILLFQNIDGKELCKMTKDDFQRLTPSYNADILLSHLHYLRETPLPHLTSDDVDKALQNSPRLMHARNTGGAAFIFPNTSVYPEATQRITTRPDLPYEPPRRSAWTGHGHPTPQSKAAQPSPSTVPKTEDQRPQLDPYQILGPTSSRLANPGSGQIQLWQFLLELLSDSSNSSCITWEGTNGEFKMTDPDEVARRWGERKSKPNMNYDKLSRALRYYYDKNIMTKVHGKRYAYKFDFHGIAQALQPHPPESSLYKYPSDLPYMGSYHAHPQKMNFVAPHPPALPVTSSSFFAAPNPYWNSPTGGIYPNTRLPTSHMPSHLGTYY
An outline of the steps: as §1

A further experiment concerns the target ELF1 (Homo sapiens, UniProt P32519 1-619). An outline of the steps: as §1
The target of a further experiment is T5, EHF (Homo sapiens, UniProt Q9NZC4 1-300).
T5 sequence: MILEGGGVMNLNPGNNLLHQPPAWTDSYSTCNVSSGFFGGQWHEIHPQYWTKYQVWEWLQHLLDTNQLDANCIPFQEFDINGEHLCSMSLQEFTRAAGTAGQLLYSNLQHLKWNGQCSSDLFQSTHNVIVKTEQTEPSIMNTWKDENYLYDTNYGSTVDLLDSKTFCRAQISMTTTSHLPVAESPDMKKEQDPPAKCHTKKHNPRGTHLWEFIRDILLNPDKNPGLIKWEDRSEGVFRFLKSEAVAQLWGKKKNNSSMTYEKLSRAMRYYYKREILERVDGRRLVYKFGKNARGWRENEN
An outline of the steps: as §1

The target in a further experiment is SPI1 (Homo sapiens, UniProt P17947 1-270). An outline of the steps: as §1
The next experiment deals with SPIB (Homo sapiens, UniProt Q01892 1-262). An outline of the steps: as §1
The next experiment addresses T6, ELK3 (Homo sapiens, UniProt P41970 1-407).
T6 sequence: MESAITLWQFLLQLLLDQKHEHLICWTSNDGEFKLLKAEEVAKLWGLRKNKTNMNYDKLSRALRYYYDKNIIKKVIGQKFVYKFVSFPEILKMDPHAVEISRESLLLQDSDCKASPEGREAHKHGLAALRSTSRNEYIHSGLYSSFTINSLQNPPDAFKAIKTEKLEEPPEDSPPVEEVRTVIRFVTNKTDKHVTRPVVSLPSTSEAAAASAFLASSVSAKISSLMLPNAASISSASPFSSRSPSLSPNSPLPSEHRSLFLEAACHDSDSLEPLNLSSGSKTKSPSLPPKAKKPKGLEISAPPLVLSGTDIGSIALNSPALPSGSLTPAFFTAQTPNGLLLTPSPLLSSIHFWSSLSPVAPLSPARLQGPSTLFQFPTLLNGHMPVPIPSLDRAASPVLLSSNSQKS
An outline of the steps:
as §1

A further experiment has as its target T7, FEV (Homo sapiens, UniProt Q99581 1-238).
T7 sequence: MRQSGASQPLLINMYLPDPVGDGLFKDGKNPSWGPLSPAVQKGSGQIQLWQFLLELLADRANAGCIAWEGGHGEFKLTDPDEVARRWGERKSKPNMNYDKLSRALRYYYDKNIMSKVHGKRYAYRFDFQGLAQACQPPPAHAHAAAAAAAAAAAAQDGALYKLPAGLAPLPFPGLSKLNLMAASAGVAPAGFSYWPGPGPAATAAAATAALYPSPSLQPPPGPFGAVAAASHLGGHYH
An outline of the steps:
as §1

For another experiment, the target named is ETV5 (Homo sapiens, UniProt P41161 1-510). An outline of the steps:
as §1

The target in another experiment is T8, SPIC (Homo sapiens, UniProt Q8N5J4 1-248).
T8 sequence: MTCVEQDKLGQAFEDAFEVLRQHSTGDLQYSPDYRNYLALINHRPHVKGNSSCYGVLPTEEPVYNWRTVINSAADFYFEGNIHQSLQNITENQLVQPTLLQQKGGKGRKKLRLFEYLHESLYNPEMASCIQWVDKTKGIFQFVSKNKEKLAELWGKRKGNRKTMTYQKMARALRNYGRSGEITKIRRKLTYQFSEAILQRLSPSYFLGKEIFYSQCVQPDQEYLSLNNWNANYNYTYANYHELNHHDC
An outline of the steps:
as §1

Another experiment has as its target ELF4 (Homo sapiens, UniProt Q99607 1-663). In outline:
as §1

A further experiment deals with T9, ELK4 (Homo sapiens, UniProt P28324-2 1-405).
T9 sequence: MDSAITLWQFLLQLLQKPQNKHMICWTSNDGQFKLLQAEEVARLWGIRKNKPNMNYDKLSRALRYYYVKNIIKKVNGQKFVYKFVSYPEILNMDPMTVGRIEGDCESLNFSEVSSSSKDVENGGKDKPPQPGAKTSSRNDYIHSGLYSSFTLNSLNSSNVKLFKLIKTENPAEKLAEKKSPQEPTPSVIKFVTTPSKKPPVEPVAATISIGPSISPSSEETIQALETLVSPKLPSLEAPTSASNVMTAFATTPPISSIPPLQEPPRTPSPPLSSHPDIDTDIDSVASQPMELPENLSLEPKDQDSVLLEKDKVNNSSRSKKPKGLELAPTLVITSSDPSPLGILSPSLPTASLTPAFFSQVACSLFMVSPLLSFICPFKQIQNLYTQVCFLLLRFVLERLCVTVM
In outline: as §1

A further experiment concerns the target T10, ETV2 (Homo sapiens, UniProt O00321 1-342).
T10 sequence: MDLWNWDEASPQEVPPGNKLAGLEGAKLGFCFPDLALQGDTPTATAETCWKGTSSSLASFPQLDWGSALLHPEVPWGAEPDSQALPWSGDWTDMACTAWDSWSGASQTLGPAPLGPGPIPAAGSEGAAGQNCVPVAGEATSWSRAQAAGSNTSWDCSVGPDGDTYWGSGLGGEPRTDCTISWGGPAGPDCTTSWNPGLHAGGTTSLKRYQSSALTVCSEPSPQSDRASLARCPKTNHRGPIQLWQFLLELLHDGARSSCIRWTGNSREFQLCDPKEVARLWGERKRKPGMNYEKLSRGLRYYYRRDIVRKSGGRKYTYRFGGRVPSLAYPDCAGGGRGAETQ
An outline of the steps:
as §1

The next experiment has as its target T11, ELF3 (Homo sapiens, UniProt P78545 1-371).
T11 sequence: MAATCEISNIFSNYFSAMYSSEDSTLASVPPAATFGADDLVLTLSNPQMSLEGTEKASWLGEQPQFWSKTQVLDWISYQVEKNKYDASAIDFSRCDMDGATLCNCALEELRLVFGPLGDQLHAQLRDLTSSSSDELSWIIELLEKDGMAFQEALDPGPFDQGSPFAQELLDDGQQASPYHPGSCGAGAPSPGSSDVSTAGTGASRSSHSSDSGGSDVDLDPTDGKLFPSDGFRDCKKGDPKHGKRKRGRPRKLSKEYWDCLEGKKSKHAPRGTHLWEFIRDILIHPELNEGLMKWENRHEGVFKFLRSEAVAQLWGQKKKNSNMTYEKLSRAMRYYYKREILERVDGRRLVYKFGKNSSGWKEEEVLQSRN
In outline: as §1

The target of another experiment is ETV1 (Homo sapiens, UniProt P50549 1-477). In outline: as §1
ETV1, sequence (P50549 whole entry): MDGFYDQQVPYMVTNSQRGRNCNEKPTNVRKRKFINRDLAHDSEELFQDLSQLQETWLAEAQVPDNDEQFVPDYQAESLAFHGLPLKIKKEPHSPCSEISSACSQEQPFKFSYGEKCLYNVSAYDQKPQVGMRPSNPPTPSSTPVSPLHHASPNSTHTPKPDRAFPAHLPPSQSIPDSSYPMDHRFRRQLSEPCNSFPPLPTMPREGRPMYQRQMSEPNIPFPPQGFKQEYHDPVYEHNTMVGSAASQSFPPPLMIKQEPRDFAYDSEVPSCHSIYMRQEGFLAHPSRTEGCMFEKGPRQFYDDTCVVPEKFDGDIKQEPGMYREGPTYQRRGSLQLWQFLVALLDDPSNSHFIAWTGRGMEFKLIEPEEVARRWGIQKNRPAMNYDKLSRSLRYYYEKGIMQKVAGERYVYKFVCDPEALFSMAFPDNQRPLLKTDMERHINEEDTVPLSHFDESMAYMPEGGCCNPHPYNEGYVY

ELF4, sequence (Q99607 whole entry): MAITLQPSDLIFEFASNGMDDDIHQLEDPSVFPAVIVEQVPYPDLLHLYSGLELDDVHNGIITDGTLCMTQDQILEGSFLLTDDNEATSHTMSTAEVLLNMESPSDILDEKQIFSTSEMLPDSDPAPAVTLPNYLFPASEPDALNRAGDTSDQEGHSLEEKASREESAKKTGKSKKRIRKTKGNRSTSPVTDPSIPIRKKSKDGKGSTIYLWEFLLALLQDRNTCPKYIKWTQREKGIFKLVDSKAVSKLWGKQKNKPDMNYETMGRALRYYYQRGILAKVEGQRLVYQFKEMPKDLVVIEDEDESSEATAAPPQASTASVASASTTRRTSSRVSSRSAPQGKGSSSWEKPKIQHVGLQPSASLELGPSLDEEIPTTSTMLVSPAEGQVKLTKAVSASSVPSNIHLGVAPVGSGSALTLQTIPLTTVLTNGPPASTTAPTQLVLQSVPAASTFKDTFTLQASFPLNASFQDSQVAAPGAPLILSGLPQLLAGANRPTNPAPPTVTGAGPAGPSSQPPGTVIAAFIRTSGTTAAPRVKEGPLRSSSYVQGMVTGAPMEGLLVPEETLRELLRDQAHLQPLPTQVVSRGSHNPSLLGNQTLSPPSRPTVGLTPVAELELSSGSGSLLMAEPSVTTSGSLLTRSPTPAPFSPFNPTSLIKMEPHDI
SPIB, sequence (Q01892 whole entry): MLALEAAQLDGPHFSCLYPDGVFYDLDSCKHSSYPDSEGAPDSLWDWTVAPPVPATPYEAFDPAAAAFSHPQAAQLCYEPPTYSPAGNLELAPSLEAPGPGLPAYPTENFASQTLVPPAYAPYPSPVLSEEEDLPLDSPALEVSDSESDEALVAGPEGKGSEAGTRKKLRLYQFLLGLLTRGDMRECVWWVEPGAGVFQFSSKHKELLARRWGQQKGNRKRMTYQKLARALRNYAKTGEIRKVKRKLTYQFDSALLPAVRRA
ETV5, sequence (P41161 whole entry): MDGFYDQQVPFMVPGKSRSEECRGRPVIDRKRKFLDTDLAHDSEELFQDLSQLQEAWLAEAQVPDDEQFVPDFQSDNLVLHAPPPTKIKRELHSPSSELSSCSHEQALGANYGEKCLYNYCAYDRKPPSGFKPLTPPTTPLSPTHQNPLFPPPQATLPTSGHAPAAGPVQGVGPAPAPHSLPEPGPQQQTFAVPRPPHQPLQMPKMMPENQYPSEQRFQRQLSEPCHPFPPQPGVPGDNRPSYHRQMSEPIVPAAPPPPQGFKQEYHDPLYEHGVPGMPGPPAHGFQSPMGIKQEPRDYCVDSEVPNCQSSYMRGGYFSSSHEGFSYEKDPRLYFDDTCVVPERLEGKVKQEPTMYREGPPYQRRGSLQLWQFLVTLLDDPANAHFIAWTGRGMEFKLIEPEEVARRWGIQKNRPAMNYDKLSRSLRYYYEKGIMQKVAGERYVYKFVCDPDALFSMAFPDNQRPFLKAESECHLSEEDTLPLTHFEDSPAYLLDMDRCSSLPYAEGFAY
ELF1, sequence (P32519 whole entry): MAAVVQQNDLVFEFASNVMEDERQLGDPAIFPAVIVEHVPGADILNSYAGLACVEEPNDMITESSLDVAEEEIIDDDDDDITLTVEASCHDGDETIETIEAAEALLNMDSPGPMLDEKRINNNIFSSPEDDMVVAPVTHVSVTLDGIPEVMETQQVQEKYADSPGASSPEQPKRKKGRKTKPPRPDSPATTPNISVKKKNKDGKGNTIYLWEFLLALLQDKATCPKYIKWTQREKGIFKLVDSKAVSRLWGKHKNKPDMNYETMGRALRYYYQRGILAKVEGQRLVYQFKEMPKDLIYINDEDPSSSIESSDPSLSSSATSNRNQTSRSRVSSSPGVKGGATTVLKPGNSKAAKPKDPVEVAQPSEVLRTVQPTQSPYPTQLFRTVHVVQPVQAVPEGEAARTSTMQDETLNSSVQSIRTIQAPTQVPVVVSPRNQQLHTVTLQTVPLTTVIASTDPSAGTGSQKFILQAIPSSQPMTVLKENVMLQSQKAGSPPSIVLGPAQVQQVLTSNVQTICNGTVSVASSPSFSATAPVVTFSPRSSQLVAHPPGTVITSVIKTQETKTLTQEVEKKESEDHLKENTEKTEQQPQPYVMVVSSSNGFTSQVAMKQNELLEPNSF

With ACCTCA, the binding signal with FLI1 is 1.2 fold enrichment (6-mer frequency, TF over GST control); with ELK1, 1.16 fold enrichment (6-mer frequency, TF over GST control); in the experiment with GABPA it was 1.29 fold enrichment (6-mer frequency, TF over GST control); with ERG, 1.15 fold enrichment (6-mer frequency, TF over GST control); with ELF1, 1.23 fold enrichment (6-mer frequency, TF over GST control); with EHF, 1.28 fold enrichment (6-mer frequency, TF over GST control). Also, the binding signal is 1.22 fold enrichment (6-mer frequency, TF over GST control) with SPI1; 1.19 fold enrichment (6-mer frequency, TF over GST control) with SPIB; 1.19 fold enrichment (6-mer frequency, TF over GST control) with ELK3; 1.17 fold enrichment (6-mer frequency, TF over GST control) with FEV; 1.16 fold enrichment (6-mer frequency, TF over GST control) in the experiment with ETV5; 1.33 fold enrichment (6-mer frequency, TF over GST control) with SPIC. Also, the binding signal with ELF4 is 1.2 fold enrichment (6-mer frequency, TF over GST control); with ELK4, 1.26 fold enrichment (6-mer frequency, TF over GST control); in the experiment with ETV2 it was 1.2 fold enrichment (6-mer frequency, TF over GST control); in the experiment with ELF3 it was 1.24 fold enrichment (6-mer frequency, TF over GST control); with ETV1, 1.32 fold enrichment (6-mer frequency, TF over GST control).
Regarding GGATGT, the binding signal with FLI1 is 1.5 fold enrichment (6-mer frequency, TF over GST control); with ELK1, 1.7 fold enrichment (6-mer frequency, TF over GST control); with GABPA it was 1.39 fold enrichment (6-mer frequency, TF over GST control); with ERG it was 1.82 fold enrichment (6-mer frequency, TF over GST control); in the experiment with ELF1, 1.44 fold enrichment (6-mer frequency, TF over GST control); in the experiment with EHF, 1.74 fold enrichment (6-mer frequency, TF over GST control). For the same sequence, the binding signal in the experiment with SPI1 is 1.53 fold enrichment (6-mer frequency, TF over GST control); in the experiment with SPIB, 1.61 fold enrichment (6-mer frequency, TF over GST control); in the experiment with ELK3, 1.65 fold enrichment (6-mer frequency, TF over GST control); with FEV, 2.08 fold enrichment (6-mer frequency, TF over GST control); with ETV5, 1.77 fold enrichment (6-mer frequency, TF over GST control); with SPIC, 1.41 fold enrichment (6-mer frequency, TF over GST control). Moreover, the binding signal in the experiment with ELF4 is 1.39 fold enrichment (6-mer frequency, TF over GST control); with ELK4, 1.36 fold enrichment (6-mer frequency, TF over GST control); in the experiment with ETV2, 1.44 fold enrichment (6-mer frequency, TF over GST control); with ELF3 it was 1.61 fold enrichment (6-mer frequency, TF over GST control); in the experiment with ETV1, 1.69 fold enrichment (6-mer frequency, TF over GST control).

The values are drawn from article PMC7862700, “An all-to-all approach to the identification of sequence-specific readers for epigenetic DNA modifications on cytosine”.
